SMILES strings stand for the structures. Results filed as inconclusive are left out. The source made the active and inactive calls. Rule for the calls: active = hit-call score of the fitted dose curve at least 0.9, where 1 is the maximum; inconclusive = response in the unintended direction; inactive = score below 0.9.

The text below walks through data of PubChem BioAssay (EPA / NIEHS).

Sequence of rat Peripheral-type Benzodiazepine Receptor (PBR), Tspo (gene 24230) (P16257 whole entry, looked up): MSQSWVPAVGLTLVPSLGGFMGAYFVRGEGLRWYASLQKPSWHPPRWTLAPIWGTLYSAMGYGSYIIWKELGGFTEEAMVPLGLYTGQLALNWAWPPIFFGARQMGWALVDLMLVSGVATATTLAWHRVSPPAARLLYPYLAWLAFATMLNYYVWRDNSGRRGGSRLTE

This experiment has as its target rat Peripheral-type Benzodiazepine Receptor (PBR), Tspo (gene 24230) (UniProt P16257). As to the kind of experiment: NVS_MP_rPBR: NovaScreen (NVS) Membrane Protein Assay for rat Peripheral-type Benzodiazepine Receptor (PBR) (AID 2283335). The method, then: NVS_MP_rPBR is a biochemical, single-readout assay that uses extracted gene-proteins from Rat kidney membranes in a tissue-based cell-free assay. Measurements were taken 1 hour after chemical dosing in a 48-well plate.NVS_MP_rPBR is one of one assay component(s) measured or calculated from the NVS_MP_rPBR assay. It is designed to make measurements of radioligand binding, a form of binding reporter, as detected with scintillation counting signals by Filter-based radiodetection technology.Data from the assay component NVS_MP_rPBR was analyzed into 1 assay endpoint. This assay endpoint, NVS_MP_rPBR, was analyzed in the positive analysis fitting direction relative to DMSO as the negative control and baseline of activity. Using a type of binding reporter, loss-of-signal activity can be used to understand changes in the binding as they relate to the gene Tspo. Furthermore, this assay endpoint can be referred to as a primary readout, because the performed assay has only produced 1 assay endpoint. To generalize the intended target to other relatable targets, this assay endpoint is annotated to the transporter intended target family, where the subfamily is cholesterol transporter.
Binding assays used specific radioligands (tritiated, iodinated) with non-radioactive competitive displacement ligands in agonist or antagonist protocols (as indicated) and various reference compounds and inhibitors to titrate specific binding to receptors and transporters. Most enzyme assays (CYPs, kinases, phosphatases, proteases, HDACs) used recombinant protein and specific substrates (fluorescence mostly, some colorimetric and radioactive) and inhibitors, followed by a biochemical separation of substrate and product. All assays for the biochemical HTS were initially run in duplicate at a single concentration (10 uM for CYP450 assays and 25 uM for all others). […] Each assay was run with positive and negative controls, and concurrent controls on every plate. The follow-up (secondary) screen tested active chemical-pairs in concentration series, as well as a few additional assays not tested in the primary screen, some selected negative inactives, and several cases re-run in the concentration series for confirmatory purposes.
As for `COc1cc(OC)nc(NC(=O)NS(=O)(=O)Nc2ccccc2C(=O)N(C)C)n1`, the result was inactive.

As a reminder, the AC50 is the concentration at which the activity in the assay is half-maximal. In the case of `CCCCc1oc2ccccc2c1C(=O)c1cc(I)c(OCCN(CC)CC)c(I)c1`, the concentration at half-maximal activity (AC50) was 10.9 µM (active).

As to `c1cnc2c(c1)ccc1cccnc12`, the outcome was inactive.

For `CN(C)c1ccc(C(=C2C=CC(=[N+](C)C)C=C2)c2ccccc2)cc1`, the AC50 was 8.3 µM (active).

For `O=C(NCc1ncc(C(F)(F)F)cc1Cl)c1c(Cl)cccc1Cl`, the AC50 was 0.005 µM (active).

Consider `CCCCCCCCCCCCCCCCCC[N+](C)(C)Cc1ccccc1`, for which the AC50 is 12.5 µM (active).

As for `CCCCCc1ccc(O)cc1`, the compound was called inactive.

In the case of `C/C=C/C(=O)C1=C(C)CCCC1(C)C`, the concentration at half-maximal activity (AC50) is 16.8 µM (active).

As to `CC(C)c1c(C(=O)Nc2ccccc2)c(-c2ccccc2)c(-c2ccc(F)cc2)n1CC[C@@H](O)C[C@@H](O)CC(=O)O`, the AC50 is 0.729 µM (active).

Regarding `CCCCCCCC(OC)OC`, the compound was classed as inactive.

In the case of `CCCCCCCCCCCC`, the AC50 is 5.18 µM (active).
